# Bioassay records from PubChem.
# EBV gp42 inh: blocks Epstein-Barr virus glycoprotein 42 binding; Q1HVG2; Fluorescence polarization binding assay, mP read-out; inhibition, % (tested at 21.74 µM); 220,000 tested, 0.42% active; AID 1085; in the data active means inhibition above about 50%
# GLD-1 TGE inh: GLD-1-TGE RNA interaction inhibition (C. elegans) | 320,000 tested, 0.44% active | Q17339 | inhibition, % at 5.96 µM | purified GLD-1 + fluorescein TGE RNA, fluorescence polarization | AID 2280;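 active means percent inhibition above a per-plate cutoff, the plate mean of test compounds plus 3 SD, cut at about 30% in these data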;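 further: 0% = DMSO wells with GLD-1 and probe and 100% = wells lacking GLD-1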
# Bcl-xL primary: Bcl-xL (human) inhibition; Q07817; GST-Bcl-xL / FITC-Bim BH3 peptide fluorescence polarization; inhibition, % at 10.9 µM; 320,000 tested, 0.7% active; AID 2129;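 active means inhibition above the mean of all tested compounds plus 3 SD, cutoff set per campaign, cut at about 30% in these data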;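 further: 0% = DMSO wells and 100% = unlabeled Bim-BH3 peptide competitor; inhibitors lower millipolarization by displacing the labeled peptide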
# MCL1 BIM primary: disrupts human MCL1 binding to BIM-BH3 peptide | 320,000 tested, 0.68% active | inhibition, % at 10.9 µM | GST-MCL1 / FITC-Bim-BH3 fluorescence polarization;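 active means inhibition above the mean inhibition of all tested compounds plus 3 SD, set per campaign, cut at about 40% in these data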;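 further: 0% = DMSO wells and 100% = unlabeled Bim-BH3 peptide control; higher means more loss of mP so more displacement of Bim peptide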
# MEX-5 binding: C. elegans MEX-5 TCR-2 RNA binding activity; Q9XUB2; MEX-5/FITC-TCR2 RNA binding, fluorescence polarization; stronger effect = lower value; activity score (negative = inhibition of binding), % at 10 µM; 300,000 tested, 0.38% active;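 active means inhibition past about -25% in most replicates, and total fluorescence under double the plate's negative control median, limit read from the data; inconclusive means replicates evenly split on the limit, or fluorescence at least double controls; inactive means too little inhibition in most replicates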;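 further: 0% = DMSO and -100% = 5 µM competing unlabeled TCR2 RNA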
# Target sequence (Q9XUB2 whole entry, looked up): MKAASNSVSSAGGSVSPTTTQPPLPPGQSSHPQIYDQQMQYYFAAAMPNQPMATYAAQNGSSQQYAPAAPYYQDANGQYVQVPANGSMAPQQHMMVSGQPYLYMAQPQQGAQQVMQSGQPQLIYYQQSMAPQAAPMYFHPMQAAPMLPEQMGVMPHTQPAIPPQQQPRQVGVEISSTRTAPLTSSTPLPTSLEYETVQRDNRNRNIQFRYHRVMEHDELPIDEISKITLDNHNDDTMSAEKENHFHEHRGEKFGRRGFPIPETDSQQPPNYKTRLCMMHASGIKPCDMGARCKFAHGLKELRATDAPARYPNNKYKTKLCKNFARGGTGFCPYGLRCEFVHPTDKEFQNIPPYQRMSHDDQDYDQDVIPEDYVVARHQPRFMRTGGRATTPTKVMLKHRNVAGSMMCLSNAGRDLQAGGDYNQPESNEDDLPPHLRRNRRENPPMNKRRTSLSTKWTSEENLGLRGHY
# E coli Lon inh: inhibits E. coli Lon protease; inhibition, % at 7.94 µM; purified E. coli Lon protease, fluorescence polarization; P0A9M0; 360,000 tested, 0.42% active; in the data active means inhibition above about 13%, passing the limit was not always enough;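 further: 0% = enzyme with probe and DMSO and 100% = no enzyme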
# BCLXL inh confirm: Bcl-xL (human) inhibition, MCL1 counter-screen confirmation | 1,700 tested, 54% active | AID 2166 | GST-Bcl-xL / FITC-Bim BH3 peptide FP binding | shares compounds with MCL1 BIM primary | inhibition, % at 10.9 µM;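 active means inhibition above a cutoff equal to the mean inhibition of all tested compounds plus 3 SD, cut at about 30% in these data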;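 further: 0% = DMSO wells and 100% = unlabeled Bim BH3 control peptide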
# MCL1 BIM confirm: confirmation of human MCL1 and BIM-BH3 interaction inhibitors; shares compounds with MCL1 BIM primary; GST-MCL1 / FITC-Bim-BH3 fluorescence polarization; inhibition, % at 10.9 µM; 1,700 tested, 61% active; AID 2168;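 active means inhibition above the average of all tested compounds plus 3 SD, cut at about 40% in these data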;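 further: 0% = DMSO wells and 100% = unlabeled Bim-BH3 control peptide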
# GLD-1 TGE cf: GLD-1 TGE RNA interaction inhibition, confirmation; 550 tested, 10% active; AID 2459; shares compounds with GLD-1 TGE inh; inhibition, % at 5.96 µM; GLD-1/FL-TGE RNA fluorescence polarization, biochemical;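 active means average inhibition across triplicates above the hit cutoff set in the primary screen, cut at about 32% in these data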;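 further: 0% = GLD-1 with RNA probe and DMSO and 100% = wells lacking GLD-1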
# * = called active by the depositor; ? = inconclusive; nt = no result shown; + = active, no number. An excerpt weighted towards active compounds, which were near 1.5% of everything screened.
SMILES,EBV gp42 inh,GLD-1 TGE inh,Bcl-xL primary,MCL1 BIM primary,MEX-5 binding,E coli Lon inh,BCLXL inh confirm,MCL1 BIM confirm,GLD-1 TGE cf
CCOC(=O)C1=C(C)OC(N)=C(C#N)C1c1cc2c(cc1[N+](=O)[O-])OCO2 (stereo not given),30,38*,36*,44*,-2,2,49*,73*,7
COc1cc(OC)cc(C2=Cc3ccccc3C(CC(C)=O)N2c2ccc(C#CC3(N)CCCCC3)cc2)c1 (stereo not given),nt,nt,nt,nt,nt,-3,nt,nt,nt
CN(C)c1ccc2c(=O)c3ccccc3oc2n1,nt,nt,nt,nt,nt,-7,nt,nt,nt
COc1ccc(CNC(=O)c2c(F)c(F)c(F)c(F)c2F)cc1,-12,5,4,1,4,-6,nt,nt,nt
Cc1ccc(Cl)cc1NC(=O)c1ccccc1OCC(=O)Nc1ccc(Cl)cc1,-16,-2,6,9,1,-6,nt,nt,nt
CCOC(=O)Cn1c(-c2ccccc2)nc2ccccc2c1=O,-11,2,-3,-3,1,0,nt,nt,nt
NS(=O)(=O)c1ccc(NC(=O)COc2ccc(S(=O)(=O)N3CCCC3)cc2)cc1,nt,3,4,2,-1,4,nt,nt,nt
CNc1nc2cc([N+](=O)[O-])c([N+](=O)[O-])cc2nc1NC,7,98*,90*,98*,3,2,12,7,8
O=C(Nc1cccc2ccccc12)c1ccccc1Cl,nt,51*,0,0,0,-7,nt,nt,1
COCCCNC(=O)c1c(N)n(-c2ccc3c(c2)OCO3)c2nc3ccccc3nc12,nt,49*,48*,58*,0,3,7,2,-1
O=C(c1nn2c(C(F)(F)F)cc(-c3ccccc3)nc2c1Cl)N1CCOCC1,-14,-5,2,-4,1,-1,nt,nt,nt
CCCCn1c(N)c(N(CC(C)C)C(=O)COC(=O)c2ccccc2NCCO)c(=O)[nH]c1=O,nt,-4,-11,-24,-1,-6,nt,nt,nt
COc1ccc(N2CCCC2)c(NC(=O)c2ccc(Br)o2)c1,nt,38*,48*,56*,-6,1,22,16,41*
Cc1nc(SCC(=O)Nc2c(C)n(C)n(-c3ccccc3)c2=O)[nH]c(=O)c1Cc1ccccc1,-7,47*,55*,71*,2,-21,11,5,7
Clc1ccc(/C=N/Nc2ncnc3nc[nH]c23)cc1,4,9,4,4,-5,-5,nt,nt,nt
Cc1cccc(-n2c(SCc3cc(=O)n4ccsc4n3)nc3ccccc32)c1,78*,43*,73*,67*,-6,-3,63*,89*,26
O=c1[nH]c(Nc2ccc(F)cc2)cc2ccccc12,17,66*,54*,66*,-15,-10,12,13,8
COc1ccc2c(c1)c(=O)c(C(=O)c1ccc(F)cc1)cn2CC(=O)Nc1ccc(F)cc1,-3,69*,75*,71*,1,-15,4,-6,-2
CNC(=O)COC(=O)c1cc(-c2ccco2)nc2ccccc12,31,57*,96*,121*,-4,6,38*,76*,-3
Cc1ccc(C)c(/C=C/C(=O)c2ccccc(=O)c2O)c1,-6,4,2,6,-2,-11,nt,nt,nt
CCC(=O)NC(c1ccc(OC)cc1)c1cc(Cl)c2cccnc2c1O (stereo not given),-7,1,20,18,0,-4,nt,nt,nt
Cc1ccn2cc(-c3cccc(NC(=O)C(C)C)c3)nc2c1,-11,4,3,1,0,0,nt,nt,nt
Cc1cc(C(=O)OCc2nc3ccccc3s2)c(C)o1,-10,-2,3,2,1,-7,nt,nt,nt
CCOC(=O)N1CCc2[nH]c3ccc(C)cc3c2C1,5,53*,66*,63*,-6,10,9,8,11
O=C1C=C(O)c2cccc3cccc1c23,nt,36*,71*,86*,0,25,67*,86*,57*
SMILES,EBV gp42 inh,GLD-1 TGE inh,Bcl-xL primary,MCL1 BIM primary,MEX-5 binding,E coli Lon inh,BCLXL inh confirm,MCL1 BIM confirm,GLD-1 TGE cf
O=C1C=C(Nc2cccc3cccnc23)c2ccccc2C1=O,nt,34*,55*,59*,-31*,8,45*,46*,-4
OCCC1CN(Cc2cccc3nccnc23)CCN1Cc1ccc(F)cc1 (stereo not given),-15,46*,60*,60*,-1,-2,9,7,-1
CC(=O)c1c(-c2ccccc2)c2cc(Cl)ccc2n(C)c1=O,nt,0,0,0,-1,-10,nt,nt,nt
CCOC(=O)CSc1nnc(-c2cc(OC)c(OC)c(OC)c2)o1,-5,0,2,-1,2,-1,nt,nt,nt
Cc1ccccc1CS(=O)(=O)CCC(=O)NCCN1CCN(c2cccc(Cl)c2)CC1,-29,62*,62*,59*,0,-7,10,24,-2
Cc1nn(C(=O)CN2C(=O)c3ccccc3C2=O)c(C)c1Br,2,3,-1,3,0,9,nt,nt,nt
CCOc1ccc(N=C/C=C/c2ccccc2)c(O)c1,0,72*,84*,87*,-4,14,14,20,3
CCc1ccc[n+](-c2[nH]c(=O)sc2/C=N/N=C(\[O-])CCn2c3ccccc3c3ccccc32)c1,27,14,21,32,-8,10,nt,nt,nt
CCN(C(=O)C(C)N1C(=O)/C(=C/c2ccco2)SC1=S)C1CCS(=O)(=O)C1 (stereo not given),nt,12,33*,59*,-1,2,25,56*,nt
CCc1cc[n+](-c2nc3ccccc3nc2[N-]S(=O)(=O)c2ccc(Br)s2)cc1,58*,25,83*,94*,?,12,71*,87*,nt
O=C(O)c1cccc(-n2cccc2/C=C/[N+](=O)[O-])c1,2,20,44*,72*,-36*,-11,41*,58*,nt
CC(C)c1ccc(C(=O)NCCCN2CCN(CCCNC(=O)c3ccc(C(C)C)cc3)CC2)cc1,8,4,9,4,2,12,nt,nt,nt
COc1cc(-c2nc3ccc(C)cn3c2NCc2ccccc2)ccc1-c1cccc(Cl)c1,nt,5,nt,nt,nt,-13,nt,nt,nt
COc1ccc(NC(=O)c2ccc(-c3ccc(C(C)=O)cc3)o2)cn1,nt,57*,69*,60*,nt,1,55*,65*,45*
COc1ccc2nc(N3CCC(O)CC3)c(C#N)cc2c1,46,37*,42*,38,-16,0,nt,nt,31*
